High-throughput results (PubChem BioAssay)
Hits are enriched below; roughly 7.1% of the tested compounds scored in any of these assays.
Cav32 inh = blocks human Cav3.2 T-type calcium channel | O95180 | Cav3.2-expressing cells, Fluo-4 calcium fluorescence FDSS; stronger effect = lower value | B-score at 10 µM | hit rate 4% among 100,000 | AID 449739;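 active = single-dose well whose peak fluorescence ratio is a statistical outlier from its plate by either plate-standardised score or position-corrected B-score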
Pyk2 oligo antag = blocks oligomerization of human Pyk2 in cells. Q293 cells, Pyk2 FERM NanoBiT luminescence; stronger effect = lower value. z-score (the deposit names both 25 µM and 10 µM). hit rate 0.83% among 99,000. AID 1347419;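 active = Z-score of -3 or lower, scaled per plate to the spread of control and sample wells; inactive = z-score above -3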;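 note: negative z-score means lost luminescence so less FERM oligomerization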
Target sequence (Q14289 whole entry, looked up): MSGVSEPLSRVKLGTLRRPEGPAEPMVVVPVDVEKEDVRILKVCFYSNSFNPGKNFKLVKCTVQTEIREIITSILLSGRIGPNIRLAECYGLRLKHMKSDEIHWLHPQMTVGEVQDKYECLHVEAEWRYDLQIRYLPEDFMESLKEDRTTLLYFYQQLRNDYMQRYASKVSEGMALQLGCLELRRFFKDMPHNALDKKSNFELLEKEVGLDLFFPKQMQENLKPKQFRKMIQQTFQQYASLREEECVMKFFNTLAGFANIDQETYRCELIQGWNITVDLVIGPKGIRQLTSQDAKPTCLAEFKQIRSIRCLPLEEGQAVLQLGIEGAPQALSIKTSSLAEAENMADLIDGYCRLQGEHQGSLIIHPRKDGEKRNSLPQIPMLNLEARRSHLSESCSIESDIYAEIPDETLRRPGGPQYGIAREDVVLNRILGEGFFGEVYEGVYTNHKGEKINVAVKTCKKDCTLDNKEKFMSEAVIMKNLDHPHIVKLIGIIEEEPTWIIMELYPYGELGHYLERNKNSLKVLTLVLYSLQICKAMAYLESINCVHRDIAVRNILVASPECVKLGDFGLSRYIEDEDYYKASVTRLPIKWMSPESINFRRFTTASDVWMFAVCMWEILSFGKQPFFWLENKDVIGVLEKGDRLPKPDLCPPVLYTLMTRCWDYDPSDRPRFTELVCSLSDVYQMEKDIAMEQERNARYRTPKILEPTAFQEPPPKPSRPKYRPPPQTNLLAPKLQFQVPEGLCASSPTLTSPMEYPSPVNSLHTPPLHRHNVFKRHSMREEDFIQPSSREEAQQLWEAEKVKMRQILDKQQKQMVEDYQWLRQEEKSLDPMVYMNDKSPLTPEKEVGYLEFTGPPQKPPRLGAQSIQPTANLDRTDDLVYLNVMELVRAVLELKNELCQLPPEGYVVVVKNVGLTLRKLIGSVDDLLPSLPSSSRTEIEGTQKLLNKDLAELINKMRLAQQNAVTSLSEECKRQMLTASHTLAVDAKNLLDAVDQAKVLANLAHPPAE
M1 antagonist = blocks the rat M1 muscarinic receptor response to acetylcholine; CHO-M1 cells, Fluo-4 calcium, ACh EC80 antagonist mode; stronger effect = lower value; hit rate 3.4% among 64,000; P08482; B-score at 10 µM;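 active = calcium fluorescence response, raw or row-and-column corrected B-score, differing from the plate sample mean either way at a set confidence level, mostly lower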
M1 agonist = agonists of M1 muscarinic receptor | CHO-M1 cells, Fluo-4 calcium fluorescence, agonist mode; stronger effect = higher value | B-score at 10 µM | hit rate 3% among 64,000 | AID 626;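 active = fluorescence rise, raw or as B-score row- and column-corrected plate score, outside the 99.7% band of its plate's samples, either direction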
M1 antag confirm = M1 muscarinic receptor (rat) antagonism, confirmed; shares compounds with M1 antagonist; CHO-M1 cells, Fluo-4 calcium, ACh EC80 antagonism; stronger effect = lower value; calcium response (max-min fluorescence) at 10 µM; hit rate 43% among 1,700; AID 677;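 active = calcium response below the same-plate mean of wells given acetylcholine alone at its 80%-effect dose, minus 3 SD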;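 note: raw fluorescence intensity difference in arbitrary instrument units and not normalized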
mGluR4 antag = acts on human mGluR4 in M1 antagonist selectivity test | shares compounds with M1 antagonist | CHO-mGluR4 calcium flux, Fluo-4 fluorescence, glutamate EC80; stronger effect = lower value | fluorescence response (max-min) at 10 µM | hit rate 0.9% among 1,700 | AID 678;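 active = fluorescence response below the plate's average for near-maximal glutamate wells, less 3 SD of those wells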;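 note: raw unnormalized fluorescence span taken in the window right after glutamate addition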
An asterisk follows results filed as active.

Results for Cc1cc(NC(=O)Cn2c(C)nc3ccccc3c2=O)ccc1Br ?
Cav32 inh: -2.24; Pyk2 oligo antag: -0.19

Results for COC(=O)c1[nH]c2ccc(F)cc2c1NC(=O)CCN1CCN(Cc2ccc3c(c2)OCO3)CC1 ?
Cav32 inh: 2.28; Pyk2 oligo antag: 0.18; M1 antagonist: -7.61*; M1 agonist: 0.645; M1 antag confirm: 125*; mGluR4 antag: 204

How did Cc1cc2n(n1)C(c1ccccc1)Nc1ccccc1-2 (centres undefined) do in these assays?
Cav32 inh: 0.696; Pyk2 oligo antag: -1.25; M1 antagonist: 0.171; M1 agonist: 0.471

How did CCCCNS(=O)(=O)c1ccc(NS(=O)(=O)c2c(C)cc(C)cc2C)cc1 do in these assays?
Cav32 inh: -2.55; Pyk2 oligo antag: -1.34

What do the screens show for `Cn1nnnc1SCC(=O)N1c2ccccc2Sc2ccc(Cl)cc21`?
Pyk2 oligo antag: -0.83; M1 antagonist: -2.7*; M1 agonist: 0.0043; M1 antag confirm: 446*; mGluR4 antag: 231

Results for CCn1c(N2CCN(CC(=O)c3c[nH]c4ccccc34)CC2)nc2c1c(=O)[nH]c(=O)n2C ?
Cav32 inh: 2.42; Pyk2 oligo antag: 1.31; M1 antagonist: -0.463; M1 agonist: -0.416

Results for c1ccc(CN2CCC(N3CCN(Cc4ccc5c(c4)OCO5)CC3)CC2)cc1 ?
M1 antagonist: -2.26*; M1 agonist: -0.496; M1 antag confirm: 330*; mGluR4 antag: 197

What do the screens show for `CCOc1ccc2nc(NC3=NCN(CC4CCCO4)CN3)nc(C)c2c1` (centres undefined)?
M1 antagonist: 0; M1 agonist: -0.423

What do the screens show for `O=C(Nc1ccc2c(c1)OCO2)c1noc2c1CCCCC2`?
Cav32 inh: -1.34; Pyk2 oligo antag: -0.63; M1 antagonist: -4.04*; M1 agonist: 0.0571; M1 antag confirm: 387*; mGluR4 antag: 232

How did O=C(COC(=O)c1ccco1)Nc1ccc2c(c1)OCO2 do in these assays?
Cav32 inh: 0.0082; Pyk2 oligo antag: -0.75; M1 antagonist: -0.343; M1 agonist: 0.888

How did O=C(CN1CCN(CCOCCO)CC1)N1c2ccccc2Sc2ccc(Cl)cc21 do in these assays?
Cav32 inh: 0.723; Pyk2 oligo antag: 0.84; M1 antagonist: -17.2*; M1 agonist: -0.345; M1 antag confirm: 23.5*; mGluR4 antag: 236

How did CCNc1nc(N)nc(Oc2ccc(OCCOc3ccc(Cl)cc3Cl)nn2)n1 do in these assays?
Cav32 inh: -0.00408; Pyk2 oligo antag: -0.3; M1 antagonist: 1.34; M1 agonist: -0.394

Results for Cc1cccc(NC(=O)c2sc(NC(=O)c3ccco3)c(C#N)c2C)c1C ?
Cav32 inh: 0.0407; Pyk2 oligo antag: -0.5; M1 antagonist: -2.47*; M1 agonist: -0.627; M1 antag confirm: 612; mGluR4 antag: 229

What do the screens show for `COc1cccc(CN2C(=O)[C@@H]3Cc4c([nH]c5ccccc45)C(C)(C)N3C2=O)c1`?
Cav32 inh: -2.29

What do the screens show for `COC(=O)c1ccc2c(=O)n(Cc3ccc4c(c3)OCO4)c(SCC(=O)N3CCCC3)nc2c1`?
M1 antagonist: 0.157; M1 agonist: -1.73

What do the screens show for `O=C(CC1CCCCC1)OCn1nnc2ccccc2c1=O`?
Cav32 inh: -0.572; Pyk2 oligo antag: 2.59; M1 antagonist: 0.708; M1 agonist: -0.239

Results for COC(=O)C1=C(C)N(CCCC(=O)O)C(=O)NC1c1cccc(Cl)c1Cl (centres undefined) ?
Cav32 inh: 1.45

Results for O=C(COc1cccc2ccccc12)N/N=C/c1ccc(Sc2nc3ccccc3s2)o1 ?
Cav32 inh: -2.9; Pyk2 oligo antag: 0.61

How did Cc1ccccc1NC(=S)N(C)Cc1cn(C)c2ccccc12 do in these assays?
Pyk2 oligo antag: 0.09

Results for COc1ccc(-c2noc(CSc3nc(N)c(-c4ccccc4)c(=O)[nH]3)n2)cc1 ?
Cav32 inh: -0.339; Pyk2 oligo antag: 0.51; M1 antagonist: -3.37*; M1 agonist: 0.93; M1 antag confirm: 628; mGluR4 antag: 290

How did CCc1sc(NC(=O)COC)nc1-c1ccccc1 do in these assays?
Cav32 inh: 0.442; Pyk2 oligo antag: 0.68; M1 antagonist: -5.95*; M1 agonist: -0.0159; M1 antag confirm: 456*; mGluR4 antag: 266

How did Cc1cccc(N2CCN(S(=O)(=O)c3ccc(S(=O)(=O)N4CCCC4)cc3)CC2)c1C do in these assays?
Pyk2 oligo antag: 0.59

What do the screens show for `COC(=O)c1[nH]c2ccc(Cl)cc2c1NC(=O)CCN1CCN(C2CCCCC2)CC1`?
Cav32 inh: 1.82; Pyk2 oligo antag: 1.16; M1 antagonist: -9.59*; M1 agonist: -0.0201; M1 antag confirm: 50.8*; mGluR4 antag: 213

Results for CN1CCN(C(=O)c2ccc(COc3ccc(Cl)cc3Cl)cc2)CC1 ?
Cav32 inh: 0.169; Pyk2 oligo antag: -0.91; M1 antagonist: -2.73*; M1 agonist: -1.16; M1 antag confirm: 529; mGluR4 antag: 228

Results for CCOc1cc2[nH]c(=O)n(CC3CCC(C(=O)NC4CCCCC4)CC3)c(=O)c2cc1OCC (centres undefined) ?
M1 antagonist: 0.344; M1 agonist: -0.983

How did O=C(OCCCN1CCCC1)C1(c2ccccc2)CCCC1 do in these assays?
Cav32 inh: 0.793; Pyk2 oligo antag: 1.54; M1 antagonist: -18.4*; M1 agonist: 0.0389; M1 antag confirm: 27.4*; mGluR4 antag: 261

What do the screens show for `COc1cc(NC(=O)C2CCCC2)c(OC)cc1Cl`?
Cav32 inh: -0.508; Pyk2 oligo antag: -0.03; M1 antagonist: -0.132; M1 agonist: -1.25

How did C/C(=N/NC(=O)c1ccoc1C)C12CC3CC(CC(C3)C1)C2 do in these assays?
Cav32 inh: -2.37; Pyk2 oligo antag: 1.75

What do the screens show for `CCN=C1SC(CC(=O)NCC)C(=O)N1CC` (centres undefined)?
Cav32 inh: 0.1; Pyk2 oligo antag: 0.46

How did CCc1oc2ccccc2c1C(=O)CCN1CCCCC1 do in these assays?
Cav32 inh: 0.0737; Pyk2 oligo antag: 0.75; M1 antagonist: -7.08*; M1 agonist: 0.187; M1 antag confirm: 196*; mGluR4 antag: 235

Results for CC1CCc2nc(NC(=O)CN3CCOCC3)sc2C1 (centres undefined) ?
Cav32 inh: -0.161; Pyk2 oligo antag: 0.81; M1 antagonist: -4.02*; M1 agonist: 0.92; M1 antag confirm: 666; mGluR4 antag: 198

Results for COC(=O)CN(c1nc(C)cc(OC)n1)S(=O)(=O)c1ccc(C)cc1 ?
Cav32 inh: 0.116; Pyk2 oligo antag: -1.34; M1 antagonist: -0.207; M1 agonist: -0.661

Results for CCCC(C(=O)NC1CCCC1)N(C(=O)Cn1nnc(-c2ccc(C)o2)n1)c1ccccc1OC (centres undefined) ?
Cav32 inh: -1.69; Pyk2 oligo antag: -1.09; M1 antagonist: 0.0363; M1 agonist: -0.682

Results for O=C(OCCN1CCCCC1)c1ccccc1Cl ?
Cav32 inh: 0.0409; Pyk2 oligo antag: 0.21; M1 antagonist: -2.56*; M1 agonist: -0.0959; M1 antag confirm: 543; mGluR4 antag: 230
